PubChem BioAssay (EPA / NIEHS)
Active and inactive are the calls of the source. Rule for the calls: active = hit-call score of the fitted dose curve at least 0.9, where 1 is the maximum; inactive = score below 0.9.

Biological target: Heat shock factor protein 1 (Homo sapiens) (UniProt Q00613)
Test: ATG_HSE_CIS: Attagene CIS-FACTORIAL HepG2 Assay for human Heat Shock Transcription Factor 1 (HSE) (AID 2282953)
Settings: HepG2 HSE cis-reporter, Attagene RNA transcription; actives raise or lower the signal
Protocol: ATG_CIS is a cell-based, multiplexed-readout assay that uses HepG2, a human liver cell line, with measurements taken at 24 hours after chemical dosing in a 24-well plate.ATG_HSE_CIS is one of 52 assay component(s) measured or calculated from the ATG_CIS assay. It is designed to make measurements of mRNA induction, a form of inducible reporter, as detected with fluorescence intensity signals by Reverse transcription polymerase chain reaction (RT-PCR) and Capillary electrophoresis technology.Data from the assay component ATG_HSE_CIS was analyzed into 1 assay endpoint. This assay endpoint, ATG_HSE_CIS, was analyzed with bidirectional fitting relative to DMSO as the negative control and baseline of activity. Using a type of inducible reporter, measures of mRNA for gain or loss-of-signal activity can be used to understand the reporter gene at the transcription factor-level as they relate to the gene HSF1. Furthermore, this assay endpoint can be referred to as a primary readout, because this assay has produced multiple assay endpoints where this one serves a reporter gene function. To generalize the intended target to other relatable targets, this assay endpoint is annotated to the dna binding intended target family, where the subfamily is heat shock protein.
Human liver HepG2 cells are transiently transfected with multiple reporter transcription units (MRTUs) in 6-well plates using FuGene 6 reagent (Roche; 3 ml FuGene/1 mg DNA). The MRTU constructs are regulated by a cis-regulating element (promoter). […] A major difference between the CIS and TRANS system is that in CIS activities of endogenous TFs are measured, whereas the TRANS assay evaluates changes in activities of exogenous, chimeric NR-Gal4 proteins. […] At the end of 24 hour incubation, total RNA was isolated using TriZol reagent (Invitrogen). The isolated RNA is then reverse-transcribed using oligo(dT) primer and Mo-MLV reverse transcriptase (Invitrogen) with DNAse I (Ambion) treatment for 30 min. The one-tenth of the produced cDNA was amplified by PCR using Taq DNA polymerase (Invitrogen) and two reporter sequence-specific primers. The PCR products were fluorescently labeled by primer extension with 6-arboxyfluorescein (6-FAM) 5'-labeled reporter sequence-specific primer (2 min at 95 C, 20 s at 68 C and 10 min at 72 C) and these products were digested with 5U of HpaI (New England Biolabs) for 2h at 37 C. The fragments were purified using Qiaquick PCR columns (Qiagen), analyzed on an ABI 3130xL genetic analyzer (Applied Biosystems) with peak positions identified by using a set of X-rhodamine (ROX)-labeled MapMarker1000 molecular weight standards (BioVentures). The raw capillary electrophoresis data was processed using Attagraph software (Attagene).

Heat shock factor protein 1 (Homo sapiens), sequence (Q00613 whole entry, looked up): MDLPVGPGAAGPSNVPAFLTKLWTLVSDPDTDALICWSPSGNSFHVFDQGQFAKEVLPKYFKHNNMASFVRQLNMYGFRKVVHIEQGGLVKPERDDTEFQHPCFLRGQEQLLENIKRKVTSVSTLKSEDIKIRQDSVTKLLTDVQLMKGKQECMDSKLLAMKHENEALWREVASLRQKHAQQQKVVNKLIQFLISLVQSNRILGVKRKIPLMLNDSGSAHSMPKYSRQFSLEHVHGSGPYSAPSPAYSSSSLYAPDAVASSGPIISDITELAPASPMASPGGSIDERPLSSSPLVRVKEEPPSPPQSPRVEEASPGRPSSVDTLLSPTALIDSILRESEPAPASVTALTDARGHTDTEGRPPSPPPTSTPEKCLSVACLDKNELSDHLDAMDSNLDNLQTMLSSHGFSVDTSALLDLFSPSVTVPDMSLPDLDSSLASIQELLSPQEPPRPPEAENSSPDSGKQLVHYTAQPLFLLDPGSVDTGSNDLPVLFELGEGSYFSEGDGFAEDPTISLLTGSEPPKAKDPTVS

Question: How did the outcome turn out when `CC1CCC(C(C)(C)O)CC1` (stereo not given) was run?
Answer: inactive

Question: For `COC(C(=O)O)c1ccccc1` (stereo not given), which outcome is on record?
Answer: inactive

Question: With `CC(C=O)Cc1ccc(C(C)C)cc1` (stereo not given) as the compound, how does the outcome read?
Answer: inactive

Question: For `O=c1oc(=O)c2cc3c(=O)oc(=O)c3cc12`, which outcome is on record?
Answer: inactive

Question: How did the outcome turn out when `CSc1nnc(C(C)(C)C)c(=O)[nH]1` was run?
Answer: inactive

Question: With `NC(=O)Nc1ccc(Cl)cc1` as the compound, how does the outcome read?
Answer: inactive

Question: For `CN(C)c1ccc(O)c2c1C[C@H]1C[C@H]3[C@H](N(C)C)C(=O)C(C(N)=O)=C(O)[C@@]3(O)C(=O)C1=C2O`, which outcome is on record?
Answer: inactive

Question: `O=C(O)c1cn(C2CC2)c2cc(N3CCNCC3)c(F)cc2c1=O` was tested. Which outcome did it give?
Answer: inactive

Question: How did the outcome turn out when `C=CC(=O)NCOCC(C)C` was run?
Answer: inactive

Question: How did the outcome turn out when `CC(C)(C)NC(N)=O` was run?
Answer: inactive

Question: `C#C[C@]1(O)CC[C@H]2[C@@H]3CCC4=Cc5oncc5C[C@]4(C)[C@H]3CC[C@@]21C` was tested. Which AC50 did it give?
Answer: 58.2 µM (active)

Question: With `[Ca+2]` as the compound, how does the outcome read?
Answer: inactive

Question: For `O=Cc1ccc(Cl)c([N+](=O)[O-])c1`, which AC50 is on record?
Answer: 142 µM (active)

Question: How did the outcome turn out when `C[C@H]1C[C@H]2[C@@H]3CCC4=CC(=O)C=C[C@]4(C)[C@@]3(F)[C@@H](O)C[C@]2(C)[C@@]1(O)C(=O)COP(=O)(O)O` was run?
Answer: inactive

Question: `CC(=O)Nc1ccccc1O` was tested. Which outcome did it give?
Answer: inactive

Question: With `N#Cc1nc(Cl)c(Cl)c(Cl)c1Cl` as the compound, how does the AC50 read?
Answer: 5.66 µM (active)

Question: With `O=C(O)CCSCCC(=O)O` as the compound, how does the outcome read?
Answer: inactive

Question: Which outcome does the source give for `CCC(C(=O)NC(N)=O)c1ccccc1` (stereo not given) here?
Answer: inactive

Question: `CCCCCCCCCC=O` was tested. Which outcome did it give?
Answer: inactive

Question: With `CC(=O)OCCOC(C)=O` as the compound, how does the outcome read?
Answer: inactive

Question: `NC(=O)NC1NC(=O)NC1=O` (stereo not given) was tested. Which outcome did it give?
Answer: inactive

Question: `C=C(C)[C@@H]1CCC2=CC(=O)C[C@@H](C)[C@]2(C)C1` was tested. Which outcome did it give?
Answer: inactive

Question: With `O=C1O[C@@H]2[C@@H](O)[C@H](O)O[C@@H]2[C@H]1O` as the compound, how does the outcome read?
Answer: inactive

Question: Which AC50 does the source give for `O=Nc1ccc(Nc2ccccc2)cc1` here?
Answer: 27.8 µM (active)

Question: How did the outcome turn out when `CCC(=O)OCc1ccccc1` was run?
Answer: inactive

Question: With `CCCCCNCCCCC` as the compound, how does the outcome read?
Answer: inactive

Question: For `O=C1C(c2[nH]c3ccc(S(=O)(=O)O)cc3c2O)=Nc2ccc(S(=O)(=O)O)cc21`, which outcome is on record?
Answer: inactive

Question: Which outcome does the source give for `Cc1cccc(Nc2ccccc2C(=O)O)c1C` here?
Answer: inactive

Question: Which outcome does the source give for `CCC(O)CO` (stereo not given) here?
Answer: inactive

Question: With `CC(C)=CCC/C(C)=C/COC=O` as the compound, how does the outcome read?
Answer: inactive

Question: How did the outcome turn out when `COc1cc(C(C)(C)C)c(O)c(C(C)(C)C)c1` was run?
Answer: inactive

Question: Which outcome does the source give for `CC(C)[C@@H]1CC[C@@H](C)CC1=O` here?
Answer: inactive

Question: For `Clc1sc(Cl)c(Cl)c1Cl`, which outcome is on record?
Answer: inactive

Question: For `O=C[C@H](O)[C@H](O)[C@H](O)CO`, which outcome is on record?
Answer: inactive

Question: Which outcome does the source give for `Nc1ccc(F)c([N+](=O)[O-])c1` here?
Answer: inactive

Question: Which outcome does the source give for `CC(C)c1cccc(O)c1` here?
Answer: inactive

Question: For `C=CC(=O)OCCn1c(=O)n(CCOC(=O)C=C)c(=O)n(CCOC(=O)C=C)c1=O`, which AC50 is on record?
Answer: 54.2 µM (active)

Question: With `Cc1cccc(C)c1[N+](=O)[O-]` as the compound, how does the outcome read?
Answer: inactive

Question: With `CC[Si](OC(C)=O)(OC(C)=O)OC(C)=O` as the compound, how does the outcome read?
Answer: inactive

Question: Which outcome does the source give for `CCCCCCCCCCCCOCCO` here?
Answer: inactive
